The whole screen tested about 69,000 compounds, of which about 8,600 (12%) showed an effect of 50% or more. This excerpt belongs to a sample that is enriched for strong results.

This assay relates to Plasmodium berghei. The experiment in a line: Screen against P. berghei liver stage (PbLuc), transformed with Luciferase, at 10uM. Format: functional, HepG2. Particulars: tested at 10 uM.
In the case of `Cc1cccc(CN2C(=O)CCC23CCN(Cc2cccn2C)CC3)n1`, the INHIBITION is listed as 24.9%. For `CCc1cc(=O)n(CC(=O)N2CCC(C)CC2)c(-c2ccccc2)n1`, the INHIBITION was 57.3%. On to `Cc1nc(NC2CCCCC2)cc(C2CCCNC2)n1` (stereo unspecified), for which the INHIBITION is reported as 28.3%. As to `Cc1ccc(C(=O)N2C[C@@H]3CCCO[C@@H]3[C@H](N3CCOCC3)C2)cn1`, the INHIBITION is recorded as 52.6%. The same measure for `CCC(CC)NC(=O)c1cccnc1-n1cccn1`: 55.9%.

Regarding `CC1CN(C)CCN1C(=O)c1ccn(-c2cccc(F)c2)n1` (stereo unspecified), the INHIBITION is listed as 51.1%.

Turning to `Cc1ncccc1CNCC1CCc2nnc(C(C)C)n2C1` (stereo unspecified), the INHIBITION is given as 29.8%. Turning to `O=c1n(CCNCc2ccc3ccccc3c2)nc2ccccn12`, the INHIBITION was -23.4%.

As for `Cn1cc(CN2C[C@@H]3COC[C@]3(CNC(=O)c3ccccc3)C2)cn1`, the INHIBITION stood at 30.3%.

Turning to `CCn1ccnc1CN1CCCC1c1noc(C2CC2)n1` (stereo unspecified), the INHIBITION is on record as 40.9%. The same measure for `CC(C)CN1CCCC1c1ccc(C(=O)Nc2cn(C)nn2)s1` (stereo unspecified): 47.9%.

Regarding `COc1ccccc1N1CCN(C(=O)CCn2nnnc2C)CC1(C)C`, the INHIBITION is recorded as 51.8%.

Turning to `c1ccc(Oc2ncccc2CNCc2ccccn2)cc1`, the INHIBITION came out at 19.7%. To `Cc1nn(C)c2nc3c(c(C(=O)/N=c4\[nH]nc(C(C)C)s4)c12)CCC3` belongs 7.83%; to `COc1ccc(OCc2cc(C(=O)N3CCN[C@H](C)C3)n[nH]2)c(Cl)c1`, 65.1%; to `Cc1cc(C(=O)NC2CCC3(CCC(=O)N3CC3CC3)CC2)no1` (stereo unspecified), -1.12%. For `O=C(O)C1CN(c2cccc(Cl)c2)CCO1` (stereo unspecified), the INHIBITION stood at -6.92%. Consider `CC(=O)N(C)C1CCN(C(=O)NCCc2cc(F)ccc2F)CC1`, for which the INHIBITION is reported as -6.67%. With `CCOCC(O)CN1CCN(C(=O)Cc2cccc(C)c2)CC1` (stereo unspecified), the INHIBITION worked out at -52.95%. The same measure for `CC(C)CN1C(=O)C2(CCN(Cc3ccc(F)cc3)C2)c2ccccc21` (stereo unspecified): 38.2%. For the molecule `COCC(=O)N1CCCC(COc2ccccc2C)C1` (stereo unspecified), the INHIBITION was -4.37%.

Regarding `CCN1Cc2cc(OC)ccc2N(CC(C)(C)O)CCC1=O`, the INHIBITION worked out at 17.7%. `Cn1cnc2c1C(COCc1cccnc1)N(Cc1nccs1)CC2` (stereo unspecified): the INHIBITION is on record as 20.1%. As for `CCCn1c(SCC(N)=O)nnc1-c1csc2c1CCCC2`, the INHIBITION was found to be 19.8%. On to `Fc1cnc(N2CCOCC3(CCCN(c4nncs4)C3)C2)nc1` (stereo unspecified), for which the INHIBITION worked out at 41.5%.

For `Cc1nccn1CC1CCCN(S(=O)(=O)c2cnn(C)c2)C1` (stereo unspecified), the INHIBITION was 42.5%. To `Cc1cc(CN2Cc3ccccc3CC2c2nnc(C)o2)on1` (stereo unspecified) belongs -8.3%; to `CS(=O)(=O)N1CCC(c2cncc(Cl)n2)CC1`, -1.16%. To `COc1ccccc1C(C)N1CCN(S(C)(=O)=O)CC1` (stereo unspecified) belongs 51.1%; to `COc1ccc(C(=O)N2CCC(Nc3cccnn3)CC2)c(F)c1`, -32%.

As to `COc1cn(CC(=O)N2CCN(c3ccc(Cl)cc3)CC2)c(C)cc1=O`, the INHIBITION worked out at 28.3%. To `O=C(CCc1ccc(Cl)s1)NCc1nnc2n1CCCCC2` belongs 5.9%. In the case of `O=C(NCc1ccc(N2CC=CC2)cc1)Nc1nnc(C2CC2)s1`, the INHIBITION came out at 3.87%. The same measure for `CCC(=O)N1CCC2(CC1)CN(C(C)=O)c1ccc(C)cc12`: -47.5%; for `Cc1c[nH]c(C2CCCN2C(=O)CCc2c(C)n[nH]c2C)n1` (stereo unspecified): -0.13%. The same measure for `O=C(c1ccsc1)N1CCC2(CCN2Cc2ccc(F)cc2)C1` (stereo unspecified): -7.7%. With `CCCNc1ccc(C(=O)NCCc2cccc(OC)c2)cn1`, the INHIBITION stood at 25.3%. In the case of `CNC(=O)[C@H]1C[C@@H]2CN(S(=O)(=O)c3ccc(C)cc3)C[C@@H]2N1C`, the INHIBITION is recorded as -10.3%.

As for `NC(=O)COc1ccc(CN2CC[C@@]3(O)CCCC[C@H]3C2)cc1Cl`, the INHIBITION is given as 16.8%.

Consider `O=C(O)[C@H]1OCC(=O)N(Cc2cccc(Cl)c2)[C@@H]1c1ccccc1`, for which the INHIBITION stood at 22%. Regarding `O=C(CCn1cnnc1)N1CCCC(c2ncc[nH]2)C1` (stereo unspecified), the INHIBITION is on record as -12.2%.

Consider `CC(C)c1nccn1Cc1cc(C(=O)NCC(F)(F)F)n[nH]1`, for which the INHIBITION was found to be 94%. Turning to `CN1CCC(Nc2ccc(F)cc2OCC(F)(F)F)C1=O` (stereo unspecified), the INHIBITION is listed as -0.378%.

Consider `CC(C)c1noc(CN2CCN(C(=O)c3ccc(F)cc3)CC2)n1`, for which the INHIBITION was 16.8%. To `Cc1cc(NCCNc2ccc(C#N)cn2)nc(C)n1` belongs -14.1%. The same measure for `CNC(=O)C1(CCCc2ccncc2)CCN1` (stereo unspecified): -4.82%; for `CCCc1nc(C)cc(N2CCNC(C(=O)NC3CC3)C2)n1` (stereo unspecified): 47.1%. Turning to `COc1ccc(-c2nnc(CNCCn3cccn3)o2)cc1`, the INHIBITION was 23.5%. The same measure for `COc1ccc(C(=O)NS(=O)(=O)c2cncc(Br)c2)cc1`: -2.48%. In the case of `Cc1oc(C(=O)O)cc1S(=O)(=O)Nc1ccccc1F`, the INHIBITION was found to be 34.7%. As for `Cc1ccc2cccc(C(=O)NCC3CCN(C(C)C)C3)c2n1` (stereo unspecified), the INHIBITION worked out at 50.1%. The same measure for `CC(CNC(=O)Nc1ccc(C#N)cc1)N1CCc2ccccc21` (stereo unspecified): 40.1%; for `Cc1ccccc1NS(=O)(=O)c1ccc(C(=O)O)cc1F`: 10.5%; for `Cn1cc(C2CCCN2C(=O)c2cnc(-c3cccs3)s2)cn1` (stereo unspecified): 37.7%. To `Cc1nc(O)cc(C2CCN(Cc3cccc(F)c3F)C2)n1` (stereo unspecified) belongs 25%; to `Fc1ccc(CN2CCC(c3n[nH]c4nccnc34)CC2)cc1F`, 35.3%; to `c1cnc(N2CCCn3nnc(COCC4CC4)c3C2)nc1`, 18.7%. The same measure for `CC(=O)Nc1nc(CN2CCCC2Cn2cccn2)cs1` (stereo unspecified): 13.7%.

Turning to `Cc1cc(C(=O)NC2CCc3c(ccc(=O)n3CC3CC3)C2)no1` (stereo unspecified), the INHIBITION is reported as 36.5%. To `COCCN1CC[C@@H]2O[C@H](COCc3csc(C)n3)CC[C@@H]21` belongs 3.11%; to `c1cnnc(N2CCCC2CNCc2csc(-c3ccco3)n2)c1` (stereo unspecified), 31.95%. Regarding `O=C(Cn1cc(-c2ccccc2)ncc1=O)Nc1ccncc1`, the INHIBITION is reported as 0.547%.

With `Cc1cccc(CN2C(=O)CC[C@@H]3[C@H]2CCN3Cc2ccc(C)s2)n1`, the INHIBITION was 33.5%. As for `c1ccc2sc(NCC3(N4CCOCC4)CCSC3)nc2c1` (stereo unspecified), the INHIBITION stood at 18.3%. The same measure for `COC(=O)N1CCc2ccccc2C1C(=O)NCc1nc(C)no1` (stereo unspecified): 43.4%. `COCCN1C[C@H](OCc2csc(C)n2)[C@H]2COC[C@H]21`: the INHIBITION is -41.4%. On to `CC(C)CNC(=O)CNC(=O)c1nc(Cc2c(Cl)cccc2Cl)no1`, for which the INHIBITION is on record as 41%. The same measure for `O=C(CCCOCc1ccccc1)N1CCCC(n2cncn2)C1` (stereo unspecified): 21.6%. With `CS(=O)(=O)c1ccccc1NC(=O)N[C@@H]1c2ccccc2C[C@@H]1O`, the INHIBITION is 35%. Regarding `CCNC(=O)CNS(=O)(=O)c1cc(Br)ccc1F`, the INHIBITION was 53.6%. To `CC(c1ccco1)N(C)C(=O)NCCOc1ccc(C#N)cc1` (stereo unspecified) belongs 5.94%; to `CSCCC(=O)N1C[C@@H](C)[C@](O)(C(C)C)C1`, 22.5%; to `CNc1cc(C2CN(Cc3scnc3C)CCO2)nc(C)n1` (stereo unspecified), -26.2%. Turning to `Cc1ccc(CN2CC[C@H]3O[C@@H](C(=O)N4CCCO4)CC[C@H]32)s1`, the INHIBITION turned out to be 66.9%. On to `CCOC(=O)C1(Cc2cccc(OC)c2)CCN(Cc2ncc[nH]2)CC1`, for which the INHIBITION is 57.6%. To `CC(C)CNC(=O)C1CC(=O)N(c2n[nH]c3ccccc23)C1` (stereo unspecified) belongs -11.7%; to `O=C(O)CCc1cccc(C2CCCN2Cc2ccc(F)c(F)c2)n1` (stereo unspecified), 58%. The same measure for `CC(C)[C@H](CO)Nc1nccc(-c2c[nH]nc2-c2ccncc2)n1`: -31.5%; for `CN1CCC2(Cc3ccccc3CN(C(=O)c3ccc(Cl)cc3)C2)C1` (stereo unspecified): -17.2%.

Consider `CCOc1ncccc1NC(=O)N1CCN(Cc2ccncc2)CC1`, for which the INHIBITION is recorded as 18.75%. `COc1cccc(CNc2cnn(CC(F)F)c2)c1`: the INHIBITION is given as 8.53%.

On to `CNC(=O)C(C)(C)N(C)C(=O)c1cc(COc2ccccc2OC)[nH]n1`, for which the INHIBITION amounted to -4.23%. The same measure for `CCN1CCC2(CC1)OCCN2C(=O)c1ccc(OC)c(Cl)c1`: 45%. To `CCOCC(=O)NCC1CCN(Cc2ccsc2)CC1` belongs 60%. To `CC(C)CNc1nc2c(cc1C(=O)NCC1CC1)CCNCC2` belongs 94.5%; to `Cn1cc(-c2cc(-c3cnn(C)c3)n(CC(=O)NC3CC3)n2)cn1`, 44.3%.

As to `CCC(=O)N1CCC2(CC1)c1nc[nH]c1CCN2S(C)(=O)=O`, the INHIBITION is given as 1.81%.

As to `Cn1nc(C2CCCC2)c(-c2ccc3c(c2)OCO3)c1N`, the INHIBITION is reported as 48%. `COc1ccccc1CCC(=O)N1CCCC(OCc2cccnc2)C1` (stereo unspecified): the INHIBITION was found to be 25.8%. As to `CNc1cc(N2CCCC2CNCc2ccco2)ncn1` (stereo unspecified), the INHIBITION is reported as 59.8%.

`O=C(c1ccoc1)N1C[C@@H]2OCCN(c3ncccn3)[C@@H]2C1`: the INHIBITION is -4.32%. As for `CCOC(C)c1nccn1CC(=O)Nc1cc(C)on1` (stereo unspecified), the INHIBITION amounted to 15.4%. Regarding `O=C(Cc1ccccn1)N1C[C@@H](Oc2cccnc2)[C@H]2OCCC[C@H]21`, the INHIBITION is listed as 5.04%.

Take `Cc1nc(CCN2CCC(Oc3ccccc3F)CC2)c(C)s1`: the INHIBITION is reported as 82.4%. To `CCCC1CCCN(C(=O)Nc2ccc(F)c(C(N)=O)c2)CC1` (stereo unspecified) belongs 53.8%.

With `CCC(C)NC(=O)c1ccn(COc2ccccc2Cl)n1` (stereo unspecified), the INHIBITION is on record as 34.2%.
